Only a selection was taken, and hits are over-represented in it overall.
Pf Dd2 growth: qHTS Primary assay for Inhibitors of Plasmodium falciparum Dd2 growth in vitro; Potency, µM (top dose mostly 28.9 µM), without a hit: top-dose activity, negative = inhibition, most hits filed as inhibitors; P. falciparum Dd2 growth, SYBR Green, 72 h; AID 1347417, 2020; 120,000 tested, 4.3% active; active means well fitted inhibition curve with a large enough effect;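 further: plate controls were DMSO vehicle for no effect and reference drug for full effect; nearly all actives have a fitted effect of over 65% in size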
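Readout: SYBR Green fluorescence, 485 nm excitation, 535 nm emission, after ~16 h lysis at 37C. Before that, Dd2-infected red cells (2.5% hematocrit) grew 72 h with compound, 29 uM top final concentration.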
* hit, by the source's call; i = inactive; [ ] = dose if it differs, or a comment. Potency means the concentration at half of the fitted maximal effect.

SMILES | Pf Dd2 growth
CC(=O)Nc1ccc(CC(=O)N2CCCC(Cc3nncn3CC3CC3)C2)cc1 (stereo unspecified) | -23.8%
COc1ccc(S(=O)(=O)N(CC(=O)N2CCc3ccccc3C2)c2ccc(C)cc2)cc1 | -20.7%
CCN1C(=O)c2ccccc2S(=O)c2ccc(C(=O)N3CCN(c4ccccc4)CC3)cc21 (stereo unspecified) | i
O=C(NCc1cccnc1)c1nc(-c2ccc(F)cc2)c2ccccn12 | -19.9%
CCN1C(=O)c2ccccc2S(=O)c2ccc(C(=O)N3CCN(c4ccc(F)cc4)CC3)cc21 (stereo unspecified) | 8.91µM*
Cc1ccc(N2CCN(C(=O)c3noc(-c4ccc5c(c4)OCO5)n3)CC2)c(C)c1 | 11.9%
CC(C)c1ccc(NC(=O)CN2C(=O)C(c3ccccc3)=NC2(C)C)cc1 | i
Fc1cccc(Cc2nc(-c3nnn4c3COC(c3ccc(Cl)cc3)C4)no2)c1 (stereo unspecified) | i
COCCNC(=O)[C@H]1C[C@H](Oc2ccccc2)CN1S(=O)(=O)c1ccc(OC)cc1 | 16.8%
COc1ccc(C(=O)N2CCCC(Cc3ncc(C)n3Cc3ccc(F)cc3)C2)cn1 (stereo unspecified) | i
O=[S+]([O-])(Nc1nncs1)c1ccc2c(c1)OCCN(Cc1cccs1)C2 | i
Cc1noc(C)c1-c1cc2c(cc(-c3ccccc3)n2C)c(-c2cnn(C)c2)n1 | -26.0%[44.1 µM]
CCC1=NS(=O)(=O)c2cc(NC(=O)C3CC3)ccc2N1CC(C)C | 4.47µM*
CC(C)CCN1CCC(Oc2ccc(C(N)=O)cn2)CC1 | i
Cc1ccc2nc(CO[C@H]3CN(Cc4ccc(Cl)cc4)C[C@H]3F)[nH]c2c1 | -5.1%[44.1 µM]
CN(Cc1ccccc1)c1ccc(C(=O)N2CCC(CN3CCCC3=O)CC2)cn1 | -11.2%
COc1ccc(C(=O)c2oc3ccccc3c2NC(=O)c2ccc(F)cc2)cc1 | 33.8%[5.79 µM]
CN1Cc2ccc(NCc3ccccc3)nc2C(C)(C(=O)NCc2cccnc2)C1 (stereo unspecified) | i
CN1CCN(C2(CNC(=O)c3ccc(C(C)(C)C)cc3)CCCCC2)CC1 | i
COc1ccc(C(=O)N2CCCN(S(=O)(=O)c3ccccc3)CCC(=O)NCC2)cc1 | i
COc1ncccc1-c1cc(C(=O)NCc2c(C)cc(C)[nH]c2=O)c2c(c1)N(C(C)C)CCO2 | -2.0%
COc1ccc(S(=O)(=O)N[C@H]2C[C@@H](c3nc(-c4ccc(OC(F)(F)F)cc4)no3)N(C)C2)cc1 | i
CC(=O)N1CCC(N(CCCOC(C)C)C(=O)Nc2ccc(C)c(C)c2)CC1 | 3.9%
CCN1C(=O)c2ccccc2S(=O)c2ccc(C(=O)NCc3ccc(C)cc3)cc21 (stereo unspecified) | -24.2%
COc1ccc(CNC(=O)C[C@@H]2c3nc(NC(=O)c4c(F)cccc4F)sc3C[C@@H]3[C@](C)(CO)[C@H](O)CC[C@]32C)cc1 | 7.94µM*
SMILES | Pf Dd2 growth
COc1ccccc1CN1CCCc2nc(C)nc(-c3ccc(O)cc3)c2C1 | -16.1%
O=C(Cc1ccc(Cl)cc1)NCc1nnc2cc(-c3nc(C4CC4)no3)ccn12 | 0.447µM*
CCn1ccnc1CN1CCC(Oc2ccccc2OC)(C(=O)O)CC1 | -4.1%
O=C1CCN(C(=O)C2CCN(C(=O)C3CCOC3)CC2)CCCCCCN1 (stereo unspecified) | 10.3%
COCC(=O)NC1CCc2nnc(C3CC3)n2CC1 (stereo unspecified) | i
NCc1cccc(-c2cncnc2)c1 | 6.4%[44.1 µM]
O=c1c(S(=O)(=O)c2ccccc2)cn(Cc2ccccc2)c2cc(N3CCOCC3)c(F)cc12 | 8.91µM*
CN1CCCCCCN(C(=O)c2ccc3ccccc3n2)[C@H]2CCC[C@H]2C1=O | 6.31µM*
COCC(=O)N1CC[C@@H](CC(=O)O)[C@@H](CCN2CCN(c3ccc(F)cc3)CC2)C1 | -22.2%[44.1 µM]
C[C@@H](NC(=O)c1cccnc1)c1onc(-c2ccc(F)cc2)c1C(=O)O | -12.8%[44.1 µM]
CCOc1ccc(CC(=O)NCCc2csc(-c3ccc(Cl)cc3)n2)cc1 | i
CS(=O)(=O)N1C[C@H]2CCN(Cc3ccc(Cl)cc3F)C[C@H]21 | 6.7%
CC(C)c1ccc(C2Sc3ccccc3NC3=C2C(=O)c2ccccc23)cc1 (stereo unspecified) | 3.55µM*
O=C1NC2(CCN(C(=O)c3ccc(C(F)(F)F)cc3)CC2)COc2ccccc21 | 1.12µM*
Cn1c([C@H]2CCN(Cc3cccc(C#N)c3)C2)nc2ccccc21 | 10µM*
COCCCNC(=O)C1CCN(Cc2nc(-c3ccc(OC)c(OC)c3)oc2C)CC1 | 8.5%
CC1Oc2ccc(NC(=O)COc3ccccc3)cc2CN(Cc2ccccc2)C1=O (stereo unspecified) | i
O=C(c1ccc2ccccc2n1)N1CCC(n2c(=O)[nH]c3ccccc32)CC1 | -20.6%
COc1ccc(CNC(=O)Cn2nc3n(c2=O)CCCC3)cc1 | 38.2%
C=CCNC(=O)CCc1c(C)nn(-c2ccc(F)cc2)c1Oc1ccccc1C | i
Cc1nn(-c2ccc(C(C)(C)C)cc2)c(C)c1[C@@H]1C=C[C@@H](NC(=O)CCC(=O)O)C1 | -18.5%[44.1 µM]
O=C1COCCN1c1cc(-c2cnc3[nH]ccc3c2)cn2cncc12 | 4.0%[44.1 µM]
O=C(Cc1ccccc1Cl)NC1CCN(c2cc(C(F)(F)F)ncn2)CC1 | 178.6%
COCCNC(=O)Cn1cnc2sc(C)c(S(=O)(=O)N3CCN(c4ccccc4OC)CC3)c2c1=O | 4.0%
CCn1nccc1C(=O)NCC(=O)N1CCCCCNC(=O)CC1c1ccccc1 (stereo unspecified) | -14.0%
SMILES | Pf Dd2 growth
CCn1cc(CN(C)S(=O)(=O)c2ccc(C(=O)NC3CC3)cc2)cn1 | -3.3%
Cn1cccc1CN1CCC2CC(=O)NCCC2C1 (stereo unspecified) | 5.4%[44.1 µM]
OCC1CN(C2CCC2)CC12CCN(Cc1ccc[nH]1)CC2 (stereo unspecified) | -9.8%
O=C(Cc1c[nH]c2ncc(-c3ccsc3)cc12)NCc1cccnc1 | i
CCOCc1nc(C2CCCN(C(=O)Nc3cccc(F)c3C)C2)no1 (stereo unspecified) | 3.8%
COCc1nc2nc(-c3ccccc3)c(-c3ccc([S+](C)(=O)[O-])cc3)cc2n1C | -30.9%[44.1 µM]
c1cc(-c2ccnc(NCC3(N4CCOCC4)CCCCC3)n2)ccn1 | -18.4%
Cc1ccc(C(=O)N2CCN(C(=O)c3nnn4c3COC(c3ccc(F)cc3)C4)CC2)cc1C (stereo unspecified) | 7.08µM*
COc1ccc(OC)c(NC(=O)Cn2cnc3sc(C)c(S(=O)(=O)N4CCN(c5ccccc5OC)CC4)c3c2=O)c1 | 11.2µM*
CN(Cc1ccccc1)C(=O)[C@H]1CCC[C@H]1NC(=O)c1ccncc1 | -19.2%
CCC(=O)N1CCc2cc(Br)cc(S(=O)(=O)NCCc3cccc(C)c3)c21 | -17.4%
CCc1ccc(C(=O)N2C[C@@H](CO)[C@H](N(C)C)C2)cc1 | 19.0%
CCC(=O)Nc1ccccc1-c1nc2ccccc2n(C(CC)C(=O)Nc2cccc(Cl)c2)c1=O (stereo unspecified) | i
Cn1ccnc1CN1C[C@@H]2C[C@H]1C(=O)N(Cc1ccccn1)c1ccccc1O2 | -16.9%[44.1 µM]
Cc1cccc(Cn2c(SCc3ccc(C(=O)NC4CCCCC4)cc3)nc3cccnc32)c1 | 10µM*
COc1ccc(C(=O)N2CC[C@@H](CC(=O)O)[C@@H](CCN3CCCN(C(C)=O)CC3)C2)cc1 | 29.8%
Cc1cc2c(cc1C(=O)N1C[C@@H](CN(C)CCO)[C@@H](CO)C1)OCCO2 | -20.5%
O=C(Cc1cccc(Cl)c1)N1CCC(n2cc(-c3nc(-c4ccccc4)no3)nn2)C1 (stereo unspecified) | 138.4%
CCOC(=O)C1=CN(CC(=O)Nc2c(C)cccc2C)S(=O)(=O)N=C1C | 17.2%
Cc1nc2c(c(-c3ccc(O)cc3)n1)CN(Cc1cccnc1)CCC2 | -1.2%
Cc1csc(Nc2ccc3ncn(Cc4ccccc4)c(=O)c3n2)n1 | 11.2µM*
CC(=O)NC1CC2(CCN(C(=O)Cc3c(C)noc3C)CC2)Oc2ccccc21 (stereo unspecified) | 9.3%
CCOc1ccc(-c2nnc(Nc3ccc(S(N)(=O)=O)cc3)c3ccccc23)cc1 | 12.8%
COCCCN1C(=O)CC[C@H]2CN(C(=O)c3cn(C)c(=O)[nH]c3=O)CC[C@H]21 | 0.4%

Screening results deposited in PubChem BioAssay by National Center for Advancing Translational Sciences (NCATS).
